Test results published in PubChem BioAssay (NCATS).
Records with an inconclusive call do not appear. Calls of active or inactive are those of the source. The call rests on the fitted dose curve; in most records, active means well fitted cell-killing curve with a large enough effect; inconclusive means small, poorly fitted or top-dose-only effect, or effect the other way; inactive means no such curve, though single readings can be large or run the other way.
Potency means the concentration at half of the fitted maximal effect.

Test: Viability qHTS for spleen associated tyrosine kinase inhibitor (SYKi) drug resistant MV4-11 cells (AID 1963824); further: nearly all actives have a fitted effect of over 35% in size
Settings: SYKi-resistant MV4-11 viability, CellTiter-Glo, 72 h; series mostly up to 45 µM; viability, % of control: at the top concentration
Procedure, shortened: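 SYK-inhibitor-resistant MV4-11 AML cells were seeded at 500 per well onto compound and cultured 72 hours (37 °C, 5% CO2). CellTiter-Glo was then added, and after 10 min at room temperature, luminescence gave viability.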
With Nc1nc(-c2nn(Cc3ccccc3F)c3ncccc23)ncc1C1CC1 the Potency was 1.32 µM (active).
For C/C=C(\C)C(=O)OC1C[C@@]2(COC(C)=O)O[C@H]2/C=C\[C@@]2(C)O[C@@H]2[C@H]2OC(=O)C(COC(C)=O)=C12 (stereo not given in full), the Potency was 4.47 µM (active).
For COC(=O)C[C@H]1C(C)(C)[C@H](OC(C)=O)C2CC3=C4CC(=O)O[C@@H](c5ccoc5)[C@]4(C)CCC3[C@@]1(C)C2=O (stereo not given in full), the Potency was 3.55 µM (active).
For Nc1nc2c(c(=O)[nH]1)N1CN(c3ccc(C(=O)N[C@@H](CCC(=O)O)C(=O)O)cc3)CC1CN2 (stereo not given in full), the Potency was 0.833 µM (active).
For CC1=C2CC(C)(C)CC2C(O)C2=C(C1)C(=O)OC2O (stereo not given), the “viability, % of control” value was 62.7% (inactive).
In the case of O=C(NCc1ccccc1)[C@H](Cc1ccccc1)NC(=O)[C@H]1O[C@@H]1C(=O)NCCc1ccc(O)cc1, the Potency is reported as 13.2 µM (active).
With CO[C@H]1/C=C\O[C@@]2(C)Oc3c(C)c(O)c4c(O)c(c5c(nc6cc(C)ccn65)c4c3C2=O)NC(=O)/C(C)=C\C=C/[C@H](C)[C@H](O)[C@@H](C)[C@@H](O)[C@@H](C)[C@H](OC(C)=O)[C@@H]1C the Potency was 16.4 µM (active).
For Cc1ccc(NS(=O)(=O)c2cc3c(cc2N(C)C)CCC(=O)N3)cc1C, the Potency was 18.4 µM (active).
With O=C(/C=C/c1nc2ccccc2[nH]1)c1c(-c2ccccc2)c2cc(Cl)ccc2[nH]c1=O the Potency was 0.291 µM (active).
In the case of COc1cc2ncnc(Nc3ccc(Oc4ccccc4)cc3)c2cc1OC, the Potency is reported as 0.291 µM (active).
In the case of C[C@@H](O)[C@H](N)C(=O)O, the “viability, % of control” value is reported as 49.8% [at 17.3 µM] (inactive).
With CC1CCC2(C(=O)OC3OC(CO)C(O)C(O)C3O)CCC3(C)C(=CCC4C5(C)CC(O)C(O)C(C)(C(=O)O)C5CCC43C)C2C1(C)O (stereo not given) the “viability, % of control” value was 89.9% [at 17.3 µM] (inactive).
With C[C@@H]1O[C@@H](O[C@H]2[C@H](O)[C@@H](C(=O)O)O[C@@H](O[C@H]3CC[C@@]4(C)C(CC[C@]5(C)C4CC=C4C6CC(C)(C)CC[C@]6(C(=O)O)CC[C@]45C)C3(C)C)[C@@H]2O[C@@H]2OC[C@@H](O)[C@H](O)[C@H]2O)[C@H](O)[C@H](O)[C@H]1O (stereo not given in full) the viability, % of control was 92.4% [at 9.25 µM] (inactive).
In the case of CC(O)/C=C/C1(O)C2(C)COC1(C)CC(O)C2 (stereo not given), the “viability, % of control” value is reported as 74.4% (inactive).
With OC[C@@]1(O)CO[C@H](OC[C@H]2O[C@@H](OC(CCCCc3ccc(O)cc3)CCc3ccc(O)cc3)[C@H](O)[C@@H](O)[C@@H]2O)[C@@H]1O (stereo not given in full) the “viability, % of control” value was 96.1% [at 17.3 µM] (inactive).
For CC12CCC(=O)C=C1C(O)CC1C2C(O)CC2(C)C1CC[C@]2(O)C(=O)CO (stereo not given in full), the viability, % of control was 90% [at 9.25 µM] (inactive).
With c1ccc(Nc2nc3c(s2)CCCc2[nH]ncc2-3)nc1 the Potency was 14.6 µM (active).
For COc1cc2ncnc(Nc3ccc(NC(=O)c4ccccc4)cc3)c2cc1OC, the Potency was 4.61 µM (active).
In the case of CC(=O)NC(C)c1cnc(-c2cnc(Oc3ccc(OC(C)C)cc3)s2)s1 (stereo not given), the Potency is reported as 10.3 µM (active).
With O=S(=O)(Nc1ccc(C(O)(C(F)(F)F)C(F)(F)F)cc1)c1cccs1 the Potency was 16.4 µM (active).
For O=C(Nc1cc(C(F)(F)F)ccc1N1CCCCC1)c1ccncc1, the Potency was 14.6 µM (active).
For Cc1noc(-c2ccc(-c3ccc(CC(=O)O)cc3)cc2)c1NC(=O)O[C@H](C)c1ccccc1Cl, the Potency was 20.6 µM (active).
For COc1cccc(CN(C(=O)CC(C)(C)C)C2CC(C(=O)N3CCNCC3)N(Cc3ccc4c(c3)OCO4)C2)c1 (stereo not given), the Potency was 16.4 µM (active).
In the case of COc1cc([C@H]2O[C@H](c3cc(OC)c4c(c3)OCO4)[C@H](C)[C@H]2C)cc(OC)c1OC, the Potency is reported as 0.893 µM (active).
In the case of CC(=O)OC[C@@]12C(=O)C[C@@H](C)[C@]3(C[C@@H](c4ccoc4)OC3=O)[C@H]1CC[C@H](OC(C)=O)[C@]21CO1, the “viability, % of control” value is reported as 87.9% [at 17.3 µM] (inactive).
With CC(=O)N[C@@H](CC(=O)O)C(=O)N[C@@H](CCC(=O)O)C(=O)N[C@H](C(=O)N[C@@H](CC(=O)O)C(=O)Nc1ccc2c(C)cc(=O)oc2c1)C(C)C the Potency was 6.51 µM (active).
With Cc1ccccc1C(=O)Nc1ccc(C(=O)N2CCC[C@@H](O)c3cc(Cl)ccc32)c(C)c1 the Potency was 20.6 µM (active).
With CC(=O)NC(CCC(=O)O)C(=O)NCCc1ccc(O)cc1 (stereo not given) the “viability, % of control” value was 85% (inactive).
With NC1CCC(Nc2cc(-c3cccc(NCc4cccc(F)c4)n3)c(Cl)cn2)CC1 (stereo not given) the Potency was 0.116 µM (active).
With CCC(C)/C=C(C)/C=C/C1=CC2=C(Cl)C(=O)C(C)(O)C(=O)C2(O)C(OC)O1 (stereo not given) the Potency was 10 µM (active).
In the case of CC(C)c1onc(-c2c(Cl)cccc2Cl)c1COc1ccc(/C=C/c2cccc(C(=O)O)c2)c(Cl)c1, the Potency is reported as 14.8 µM (active).
For CC(=O)c1ccc2c(c1)N(CCCN(C)C)c1ccccc1S2, the Potency was 11.9 µM (active).
For CNC(=O)c1ccccc1Nc1cc(Nc2ccc(N3CCOCC3)cc2OC)ncc1C(F)(F)F, the Potency was 0.326 µM (active).
For C=C(C(=O)O)[C@H]1C[C@]2(C)[C@@H](O)CC[C@]23O[C@H]1C[C@@H]3C, the “viability, % of control” value was 77.7% (inactive).
In the case of Cc1cc2occ(CN(C)CCN(C)Cc3cn(-c4cccc(C(F)(F)F)c4)c4ccccc34)c(=O)c2cc1C, the Potency is reported as 4.61 µM (active).
In the case of O=Nc1c(-c2c(O)[nH]c3ccc(F)cc23)[nH]c2ccccc12, the Potency is reported as 0.058 µM (active).
In the case of O=S(=O)(c1ccccc1)N(CC(F)(F)F)c1ccc(C(O)(C(F)(F)F)C(F)(F)F)cc1, the Potency is reported as 8.2 µM (active).
For C/C1=C\[C@@H](C)C[C@@H](C)[C@@H](Cc2cnco2)OC(=O)/C(C)=C/[C@@H](C)C[C@@H](C)[C@@H](Cc2cnco2)OC1=O, the Potency was 0.502 µM (active).
With COc1ccc([C@H]2CNC(=O)C2)cc1OC1CCCC1 the “viability, % of control” value was 96.2% (inactive).
For OC(CC1c2ccccc2-c2cncn21)C1CCCCC1 (stereo not given), the Potency was 20.6 µM (active).
